TEAD-YAP inh = TEAD-YAP interaction inhibition, primary screen, TEAD-YAP interaction inhibitor project, luminescence, HEK-TIYL cells | 640,000 tested, 1.4% active | inhibition, % at 9.12 µM | TEAD-Gal4/YAP UAS-luciferase luminescence; in the data active means inhibition above about 32%
GPR151 activ = activators of human GPR151, primary screen, cell-based, PathHunter beta-arrestin, luminescence. AID 1508602, 2020. G-protein coupled receptor 151 (Homo sapiens), Q8TDV0. activation, % at 11.2 µM. PathHunter beta-arrestin GPR151 cells. 650,000 tested, 1% active; in the data active means activation above about 4.9%
FBW7 act = FBW7 E3 ligase activators, primary screen, biochemical, AlphaScreen, human; F-box/WD repeat-containing protein 7 (Homo sapiens), Q969H0; AlphaScreen FBW7–phospho-cyclin E peptide binding, activator screen; normalized activity (activation), % at 26.1 µM; 650,000 tested, 0.13% active; AID 1259310, 2017; in the data active means normalized activity above about 1.9%;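 further: purified mutant Fbw7 with reduced substrate affinity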
Target sequence (Q969H0 whole entry, looked up): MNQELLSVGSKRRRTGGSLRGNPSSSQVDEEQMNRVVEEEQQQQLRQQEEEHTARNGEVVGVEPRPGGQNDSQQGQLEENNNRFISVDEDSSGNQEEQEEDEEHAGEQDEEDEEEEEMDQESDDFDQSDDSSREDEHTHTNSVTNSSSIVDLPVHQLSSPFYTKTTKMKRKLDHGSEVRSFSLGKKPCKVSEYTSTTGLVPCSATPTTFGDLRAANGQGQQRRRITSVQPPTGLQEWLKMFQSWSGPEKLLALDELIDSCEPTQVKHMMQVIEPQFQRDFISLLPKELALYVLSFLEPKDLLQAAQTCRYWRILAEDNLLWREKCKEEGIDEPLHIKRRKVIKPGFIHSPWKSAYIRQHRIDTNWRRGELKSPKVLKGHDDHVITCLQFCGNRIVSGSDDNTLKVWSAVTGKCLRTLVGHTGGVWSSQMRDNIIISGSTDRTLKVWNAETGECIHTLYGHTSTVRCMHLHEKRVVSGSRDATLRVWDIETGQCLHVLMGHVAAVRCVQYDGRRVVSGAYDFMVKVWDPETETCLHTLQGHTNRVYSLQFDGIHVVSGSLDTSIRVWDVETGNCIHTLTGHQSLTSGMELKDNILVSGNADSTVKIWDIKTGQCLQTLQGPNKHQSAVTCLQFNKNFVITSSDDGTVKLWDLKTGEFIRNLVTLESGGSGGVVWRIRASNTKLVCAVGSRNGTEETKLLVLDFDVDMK
MITF primary = MITF inhibitors, primary screen, biochemical, AlphaScreen, human; inhibition, % at 2.6 µM; AID 1259374, 2018; Microphthalmia-associated transcription factor (Homo sapiens), O75030; AlphaScreen MITF homodimerization, bead proximity signal; 650,000 tested, 0.91% active; in the data active means inhibition above about 50%
Of the large screens only hits and unclear results are named; the others gave an inactive call. Only some compounds are listed: those with a hit (about 3.4% of all), similar ones and a draw of the others.

Cc1cc(C)cc(NC(=O)c2ccccc2NS(C)(=O)=O)c1	none
O=C(O)CSc1ncccc1-c1nc2ccccc2[nH]1	none
O=C(NC1CC1)c1ccc(-c2nc(C(=O)Nc3ccc(Oc4ccccc4)cc3)cs2)cc1	TEAD-YAP inh 33
CCNc1nc2c(c(=O)n(C)c(=O)n2C)n1CCc1ccccc1	TEAD-YAP inh 33
COc1cc(/C=N/O)ccc1OCc1ccc(C(=O)O)cc1	TEAD-YAP inh 93.8
COc1ccc2cc(-c3nc4ccccc4[nH]3)c(=Nc3ccc(C(N)=O)cc3)oc2c1	TEAD-YAP inh 66
CCc1ccc(C2=NN(c3ccccc3)C(c3ccc(OC)cc3)C2)cc1 (stereo not given)	none
Nc1cc(N)nc(SCC(=O)NCCOc2ccccc2)n1	FBW7 act 2.2
Cc1c(NC(=O)CSc2nnc3c4ccccc4n(CCc4ccccc4)c3n2)c(=O)n(-c2ccccc2)n1C	TEAD-YAP inh 46.5
NCC(=O)N1CCC(C(=O)Nc2nc3ccc(-c4ccncc4)cc3s2)CC1	TEAD-YAP inh 38
Cc1ccc(S(=O)(=O)N2CCC(C(=O)OCc3ccc(Cl)c(Cl)c3)CC2)cc1	none
C=CCn1c(COc2cccc3cccnc23)nnc1SCC#N	none
OCc1ccccc1-c1cnc2ccc(NCc3cccs3)nn12	none
COc1ccc2ccccc2c1C(=O)/C=C/c1cccnc1	TEAD-YAP inh 85
O=C(CN1CCN(S(=O)(=O)c2ccc(Cl)cc2)CC1)c1ccc(O)c(O)c1	MITF primary 82
CCOc1ccc(NC(=O)C2=C(C)NC(=O)NC2c2ccccc2Cl)cc1 (stereo not given)	TEAD-YAP inh 33.3
COC(=O)C1=CN(C2CCCC2)C=C(C(=O)OC)C1c1ccc(F)cc1	FBW7 act 3.1
CCOC(=O)c1sc(N)c(C#N)c1CSc1nnc(-c2ccco2)o1	none
CCOc1ccc(N(C(C)C(=O)Nc2cc(Cl)ccc2OC)S(C)(=O)=O)cc1 (stereo not given)	TEAD-YAP inh 32.5
CCOC(=O)c1ccc(NC(=S)N2CCN(C(=O)OCC)CC2)cc1	none
O=C(CSc1nc2ccc([N+](=O)[O-])cc2[nH]1)Nc1ccc(F)c(F)c1	TEAD-YAP inh 68.5
CN(C)c1ccc(C(=O)/C=C/c2ccccc2)cc1	none
CCCCc1nnc(NC(=O)CSc2nc3ccccc3[nH]2)s1	none
NN1C(=O)/C(=C\c2ccco2)SC1=S	MITF primary 75.4
Cc1cccc(C(=O)NC(CC(=O)O)c2cccc([N+](=O)[O-])c2)c1 (stereo not given)	none
COc1cccc(/C=N/NC(=O)c2ccn(C)n2)c1O	none
CN(CCc1nc2ccc(F)cc2[nH]1)C(=O)c1cc(COc2cccc3cnccc23)on1	TEAD-YAP inh 55
CC(C(=O)N/N=C/c1cc([N+](=O)[O-])ccc1O)n1nnc2ccccc21 (stereo not given)	MITF primary 86
COC(=O)c1ccccc1OC(=O)c1ccc2c(c1)C1C=CCC1C(C(=O)O)N2 (stereo not given)	MITF primary 68
COc1ccc(-c2c(Nc3ccc(C)c(F)c3)c(=O)c2=O)cc1	MITF primary 78.5
COc1ccc(C(=O)c2ccccc2)c(OCC(=O)NCCOc2ccccc2)c1	none
O=C(O)Cn1nc(Cc2ccncc2)c2ccccc2c1=O	none
O=C(CCN1CCc2ccccc21)c1ccc2c(c1)OCCO2	TEAD-YAP inh 45.1
Cc1ccc(C(=O)Cn2c(C(=O)OCCO)cc3ccccc32)cc1	TEAD-YAP inh 34.0
COc1ccc2ccccc2c1/C=C1/SC(=Nc2ccccc2)NC1=O	TEAD-YAP inh 44
Cc1nc2ccccn2c1-c1csc(Nc2ncccn2)n1	none
Cn1c(CN2CCc3c(nc(N4CCCCC4)[nH]c3=O)C2)nc2ccccc21	none
CCOC(=O)c1cnn(-c2ccccc2Cl)c1CNCc1csc(C)n1	none
O=[N+]([O-])c1ccc(S(=O)(=O)Nc2cccc3ccccc23)cc1	none
O=C(NCCC1=CCCCC1)c1ccccc1I	none
Cc1ccc(C(=O)Nc2cccc(O)c2)cc1	TEAD-YAP inh 82
Cc1csc(Sc2ccc([N+](=O)[O-])cc2C(=O)OCC(=O)Nc2cc(C)on2)n1	none
O=C(O)c1ccc([N+](=O)[O-])c2c1NC(c1ccc([N+](=O)[O-])cc1)C1CC=CC21 (stereo not given)	MITF primary 85
COc1ccc(N2CCn3c(SCc4cccc(C)c4)nnc32)cc1	FBW7 act 1.9
COc1ccc(CCC(C)NCCCn2ccnc2)cc1 (stereo not given)	none
COc1cc2c(cc1OC)C(COc1ccc([N+](=O)[O-])cc1)N(C(=O)c1ccc3c(c1)OCO3)CC2 (stereo not given)	FBW7 act 2.1
CCc1c(C)sc2ncn3c(=O)n(CCN4CCCC4)nc3c12	FBW7 act 21
Cc1noc(C)c1-c1nc(NCCCN2CCCC2=O)c2ncn(-c3ccsc3)c2n1	TEAD-YAP inh 59
Cc1c(Cl)sn(-c2ccc(Cl)cc2)c1=O	TEAD-YAP inh 40
CCCCNc1ncnc2c1c(-c1ccccc1)cn2-c1cccc(C)c1	none
Cc1cc(C(=O)N(C)C(Cc2ccccc2)C2CCN(C3CCSCC3)CC2)n(C)n1 (stereo not given)	none
Cc1ccc(C(=O)Cn2c(C(=O)O)cc3ccccc32)cc1	none
O=S(=O)(c1ccc(Oc2ccccc2)cc1)N1CCN(c2ccccc2)CC1	none
Cc1ncc(CO)c(/C=N/N=C/c2ccc(O)c(O)c2)c1O	none
Cc1nc(C)n(-c2ccc(Nc3ncc(F)c(-c4cc(F)cc(N5CCOCC5)c4)n3)cc2)n1	none
C=C(C)Cn1c(N=Nc2c(O)[nH]c3ccccc23)nc2c1c(=O)[nH]c(=O)n2C	none
CCCn1c(/C=N/Nc2nc3ccccc3[nH]2)nc2ccccc21	none
C=CCNC(=O)c1c(-c2ccccc2)nc2cc(C)ccn12	FBW7 act 1.9
C=CCc1ccccc1OCC(=O)N/N=C/c1ccc([N+](=O)[O-])cc1	TEAD-YAP inh 32.9
OCCC1CCCCN1c1ccnc2c(-c3ccc4c(c3)OCO4)cnn12 (stereo not given)	TEAD-YAP inh 43
O=C(c1ccccc1)N1CCN(C(=O)c2cccnc2)CC1	none
C[Si](C)(C)c1nnn(-c2ccc(Nc3nccc(-c4cccc(NS(C)(=O)=O)c4)n3)cc2)c1N1CCOCC1	TEAD-YAP inh 32.7
O=C(O)COc1ccccc1/C=N/Nc1nc2ccccc2s1	none
O=C(Cc1ccc2c(c1)OCO2)Nc1cc(Nc2ccccc2-c2ncn[nH]2)c(C(F)(F)F)cn1	TEAD-YAP inh 60
COc1ccc(NC(=O)CSc2nnc(C)c(=O)[nH]2)cc1OC	none
COc1ccccc1-n1cc(-c2ccccc2)nc1SCC(=O)Nc1ccc(F)cc1	none
COc1ccc(NCC(=O)n2c(C)c(C)c3ccccc32)cc1	TEAD-YAP inh 52
CS(=O)(=O)N1CCC(Oc2cccc(C(=O)N3CCCCO3)c2)CC1	none
COc1cc(Nc2ncnc3c2nc(Nc2cccc(N(C)C)c2)n3C(C)C)cc(OC)c1OC	none
CCN1CCN(C(=O)c2cc3c(=O)[nH]c4ccc(C)cc4c3s2)CC1	TEAD-YAP inh 37
O=C(O)c1ccc(-c2cnn(-c3ccccc3)c2)nc1	none
COc1ccc(C(=O)c2cc([N+](=O)[O-])ccc2N2CCN(C)CC2)cc1	TEAD-YAP inh 49
O=C1CCC(C(=O)NNC(=O)CSc2ccccc2F)=NN1	none
